Screens (PubChem BioAssay)
In the library only some 2.4% were active in any assay of this set; here they are far more common.
ELG1 repair inh = blocks ELG1-dependent DNA repair in HEK293T cells. AID 504467. HEK293T ELG1-luciferase reporter, luminescence, 16 h; DNA damage induced by 5-fluorouridine. Potency, µM (series often up to 46.1 µM), hits mostly inhibitors. 2.3% of 330,000 active; further: nearly all actives have a fitted effect of over 55% in size
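HEK293T cells expressing luciferase-tagged ELG1 (2,000/well) received 5-Fluorouridine plus compound or DMSO for 16 hr at 37 °C. Luciferase was read by ONE-Glo luminescence after 30 min at room temperature.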
PGK inhibitor = T. brucei PGK inhibition; PGK/GAPDH coupled, Kinase-Glo luminescence, 60 min; Potency, µM (titrated, usually from 57.5 µM), usual class: inhibitors; 0.043% of 380,000 active; further: nearly all actives have a fitted effect of over 60% in size
Target sequence (P07378 whole entry, looked up): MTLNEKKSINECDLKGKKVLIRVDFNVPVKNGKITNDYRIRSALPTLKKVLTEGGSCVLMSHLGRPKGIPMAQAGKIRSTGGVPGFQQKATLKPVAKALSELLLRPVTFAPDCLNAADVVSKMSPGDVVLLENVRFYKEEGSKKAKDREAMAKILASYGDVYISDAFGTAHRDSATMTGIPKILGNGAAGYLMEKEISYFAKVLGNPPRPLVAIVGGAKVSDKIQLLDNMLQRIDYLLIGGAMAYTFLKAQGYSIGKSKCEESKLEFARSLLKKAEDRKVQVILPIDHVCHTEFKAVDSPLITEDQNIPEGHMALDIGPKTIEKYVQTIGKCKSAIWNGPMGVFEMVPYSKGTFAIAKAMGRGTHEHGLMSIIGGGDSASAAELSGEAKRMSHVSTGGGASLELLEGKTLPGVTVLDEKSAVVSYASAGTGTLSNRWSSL
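Luminescent ATP detection (Kinase-Glo Plus) follows a 60-minute room-temperature incubation, with wells lacking PGK as controls. Buffer: 100 mM TEA (pH 7.6), 5 mM MgCl2, 0.01% Tween-20. Coupling enzyme GAPDH (100 nM final) supplies unstable 1,3-BPG in-well.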
Rango-impB inh = inhibitors of Rango-importin beta complex formation. 0.031% of 340,000 active. Rango CFP/YFP FRET sensor + importin beta, 45 min. Q14974. Potency, µM (top dose mostly 92.2 µM); calls by dose curve; further: nearly all actives have a fitted effect of over 15% in size
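Inhibition scored from the CFP 486 nm/YFP 530 nm FRET ratio 45 min after adding 0.125 microM importin beta to 50 nM Rango biosensor preincubated 5 min with compound (room temperature, PBS with DTT, Tween-20, BSA). No-importin wells as positive control.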
PKM2 activator = increases activity of human pyruvate kinase M2; Potency, µM (titrated, usually from 57.5 µM), most hits filed as activators; purified PKM2, Kinase-Glo ATP luminescence, activation; response scale: 0% is enzyme alone, no compound; 0.34% of 260,000 active; further: nearly all actives have a fitted effect of over 55% in size
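Purified hPK-M2 (>95%) run at intermediate activity with 0.1 mM ADP and 0.5 mM PEP in 50 mM imidazole pH 7.2, KCl, MgCl2; 1 h room temperature. ATP formed read by Kinase-Glo luminescence; normalized to uninhibited and no-enzyme controls.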
Rango release inh = prevents RanGTP from dissociating the Rango-importin beta complex. O95149+P62826. Biochemical FRET Rango-importin beta, RanGTP-induced dissociation. Potency, µM (series often up to 46.1 µM). 0.071% of 340,000 active. AID 540253; calls by dose curve; further: nearly all actives have a fitted effect of over 45% in size
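Compounds preincubate 5 min with complex of recombinant Rango and importin beta in PBS with 1 mM DTT. Ran (0.6 uM) loaded with 2 mM GTP plus 0.2 uM RCC1 starts dissociation; FRET is recorded 45 min later.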
Tb PFK inh = inhibitors of T. brucei phosphofructokinase; T. brucei PFK, ADP-Glo luminescence; 0.17% of 330,000 active; O15648; Potency, µM (series often up to 57.5 µM), most hits filed as inhibitors; further: nearly all actives have a fitted effect of over 60% in size
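Activity is normalized to no-enzyme wells (full inhibition) and 1.25 nM enzyme wells (no inhibition). Reaction: 0.5 mM F6P, 0.1 mM ATP, 45 min RT, ADP-Glo luminescence; concentration-response curves fitted and classed by quality.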
Large screens that a line does not name were inactive. Unless noted, the call rests on the fitted dose curve; in most records, active means well fitted curve in the direction sought with a large enough effect; inconclusive means small, poorly fitted or top-dose-only effect, or another doubt; inactive means no such curve, though single readings can be large; an effect the other way counts as inactive or inconclusive.

Oc1c(N=NC(=S)Nc2ccccc2F)c2ccccc2n1Cc1ccccc1F	ELG1 repair inh inconclusive
COCCn1c(-c2ccc(NC(C)=O)cc2)nc2c1c(=O)[nH]c(=O)n2CC(C)C	none (no result: PKM2 activator)
COCCOc1cc(Nc2nnc(C(F)(F)F)s2)c(Cl)cc1Cl	ELG1 repair inh 6.5µM
CCOC(=O)CCc1c(C)c2ccc(OCC(=O)N(CC)CC)c(C)c2oc1=O	ELG1 repair inh 18µM
Cc1ccc([N+](=O)[O-])c(OCCn2cnc3ccccc32)c1	ELG1 repair inh inconclusive, PKM2 activator 8.91µM
O=C(Nc1ccc(F)cc1)c1cccc(N2C(=O)C3C4C=CC(C5CC45)C3C2=O)c1 (stereo not drawn)	ELG1 repair inh 16µM
Cc1ccc(C)c(S(=O)(=O)N2CCCC2CNC(=O)C(=O)NCc2ccccc2C)c1 (stereo not drawn)	ELG1 repair inh 15µM (no result: PKM2 activator)
CC(C)Cn1c(N)c(C(=O)COC(=O)c2ccc3c(c2)OCCO3)c(=O)n(C)c1=O	ELG1 repair inh 7.1µM
Cc1oc2c(c1C(=O)NCc1cccnc1)C(=O)c1ccccc1C2=O	ELG1 repair inh 1.6µM
CC(=O)Nc1ccc(NC(=O)C2CCC(N3C(=O)C4C5C=CC(C6CC56)C4C3=O)CC2)cc1 (stereo not drawn)	none
N#CCSc1nc2ccccc2c(=O)n1CCCC(=O)NCc1ccco1	none
CC(C)(C)/C(O)=C(/C#N)c1nc2ccccc2[nH]1	ELG1 repair inh 23µM, Rango-impB inh inconclusive
O=S(=O)(c1ccc(NC(=S)N2CCN(c3ccccc3F)CC2)cc1)N1CCOCC1	ELG1 repair inh 23µM
Cc1cc(C)c2[nH]c(=O)c(CN(CC3CCCO3)C(=S)NCc3ccco3)cc2c1 (stereo not drawn)	none
Cc1cccc(C2c3[nH]c4ccccc4c3CCN2Cc2cccn2-c2ncccn2)c1 (stereo not drawn)	ELG1 repair inh inconclusive, Rango-impB inh inconclusive
O=C(Cc1ccc(F)cc1)Nc1cccc(-c2cn3c(n2)SCC3)c1	ELG1 repair inh 16µM
Cc1ccc(S(=O)(=O)N(C)C[C@@H]2Oc3ccc(NC(=O)Cn4cnnn4)cc3C(=O)N([C@@H](C)CO)C[C@H]2C)cc1	none (no result: PKM2 activator)
CCn1nc(C)c(C(=O)Nc2cc(Oc3cc(C)cc(C)c3)cc([N+](=O)[O-])c2)c1C	ELG1 repair inh 13µM
Cn1nc(-c2ccccc2F)c2cc(C(=O)NCc3ccccc3Cl)sc21	none (no result: ELG1 repair inh, Rango-impB inh, PKM2 activator, Rango release inh, Tb PFK inh)
COc1ccc(CCNC(=O)c2ccc(CNS(=O)(=O)c3cc(C)ccc3C)cc2)cc1OC	ELG1 repair inh 20.6µM, Rango-impB inh inconclusive
COc1cc(NC(=O)C2=C(N3CCOCC3)/C(=C/c3ccc(Cl)cc3)CC2)cc(OC)c1OC	ELG1 repair inh 16µM, Rango-impB inh inconclusive, Rango release inh inconclusive
CCN(CC)C(=O)CSc1nc2ccccc2c(=O)n1CC	none
CCn1c(SCc2nc3sc(C(=O)O)c(C)c3c(=O)[nH]2)nc2ccccc21	PGK inhibitor 20µM, Rango-impB inh inconclusive, Rango release inh inconclusive
C/C(CC1CC2=C(CC1(C)C)C(C)(C)CCC2)=N\NC(N)=S (stereo not drawn)	ELG1 repair inh inconclusive (no result: PGK inhibitor)
COc1cc(/C=C2\SC(N3CCc4ccccc4C3)=NC2=O)cc(OC)c1OC	ELG1 repair inh 18.4µM
Cc1[nH]c2ccccc2c1SCc1nnc(SCc2ccc(Cl)cc2)n1C	ELG1 repair inh 16µM
Cc1cc(C)c2[nH]c(=O)c(CN(CC3CCCO3)C(=S)Nc3ccccc3)cc2c1 (stereo not drawn)	none
O=C(/C=C/c1cn(-c2ccccc2)nc1-c1cccnc1)c1ccco1	none
COc1ccc(CNS(=O)(=O)NCc2ccc(OC)c(OC)c2)cc1	ELG1 repair inh inconclusive
CN(CCO)S(=O)(=O)c1ccc2c(c1)C(=NO)c1cc(S(=O)(=O)N(C)CCO)ccc1-2	none
Cc1ccc(C)c2[nH]c(=O)c(CN(Cc3ccco3)C(=S)NCC3CCCO3)cc12 (stereo not drawn)	ELG1 repair inh 23µM
Cc1ccc(S(=O)(=O)N2CCCOC2CNC(=O)C(=O)NCCc2c[nH]c3ccccc23)cc1 (stereo not drawn)	ELG1 repair inh 23µM
O=C(Cn1nc(-c2cccc(Cl)c2)ccc1=O)NCC1COCCO1 (stereo not drawn)	none (no result: PKM2 activator)
CCOc1ccc(NC(=O)CSc2oc(-c3ccco3)nc2S(=O)(=O)c2ccccc2)cc1	none (no result: ELG1 repair inh, Rango-impB inh, PKM2 activator, Rango release inh, Tb PFK inh)
CCNC(=S)N1CCN(c2ccc([N+](=O)[O-])cc2)CC1	none
COc1ccc(Nc2ncc(C(=O)N3CCC(C(N)=O)CC3)c3ccccc23)cc1	none
COc1ccc(-c2ccc(C(C)=O)cc2)cc1[C@H]1[C@@H]2C=CCC[C@@]2(C)C(=O)N1Cc1ccccc1	ELG1 repair inh 21µM
O=C(CCCCCn1c(SCc2ccncc2)nc2ccccc2c1=O)NCc1ccco1	ELG1 repair inh 18µM, Tb PFK inh inconclusive
O=C(NCCc1c[nH]c2ccccc12)C(=O)NCC1OCCN1S(=O)(=O)c1ccc(Cl)cc1 (stereo not drawn)	ELG1 repair inh 13µM
c1ccc(CCc2nn3c(Cn4cnc5ccccc54)nnc3s2)cc1	PKM2 activator inconclusive (no result: PGK inhibitor)
O=C(NCCN1C(=O)S/C(=C/c2cccnc2)C1=O)c1ccc(S(=O)(=O)N2CCCC2)cc1	none (no result: ELG1 repair inh, PKM2 activator, Tb PFK inh)
CCCCCOc1c(Cl)cc(C(=O)N(Cc2ccc(C)o2)C2CCS(=O)(=O)C2)cc1Cl (stereo not drawn)	none (no result: ELG1 repair inh, Rango-impB inh, PKM2 activator, Rango release inh, Tb PFK inh)
CCOC(=O)Cc1nn(Cc2nc(-c3ccc(C#N)cc3)cs2)c(=O)c2ccccc12	ELG1 repair inh 10µM
O=C(CCc1c[nH]c2ccccc12)NC(Cc1ccccc1)C(=O)O (stereo not drawn)	none (no result: PKM2 activator)
CCOc1cc(/C=C/c2ccc3cccc([N+](=O)[O-])c3n2)ccc1OCC(=O)N(C)C	ELG1 repair inh 16µM
O=C(c1cc(-c2ccncc2)nc2ccccc12)N1CCN(Cc2ccccc2)CC1	ELG1 repair inh 21µM (no result: PKM2 activator)
CCCCCCCNC(=O)c1ccc(N2CCC3(CC2)OCCO3)c([N+](=O)[O-])c1	ELG1 repair inh 18.4µM
CC1O[C@@H](O[C@H](C)CC[C@@H](C)O[C@H]2OC(C)[C@@H](O)C[C@H]2O)C(O)C[C@H]1O (stereo partly drawn)	none (no result: PKM2 activator)
O=C(Nc1cccnc1)c1ccc(CN2CCc3ccccc3C2)cc1	ELG1 repair inh 8.2µM
Cc1cc(C)cc(NC(=O)CSc2nncn3c2cc2occc23)c1	none (no result: ELG1 repair inh, Rango-impB inh, PKM2 activator, Rango release inh, Tb PFK inh)
COc1ccc(C2c3[nH]c4ccccc4c3CCN2Cc2cccn2-c2ncccn2)cc1C (stereo not drawn)	ELG1 repair inh 20.6µM, Rango-impB inh inconclusive
C/C=C/c1ccc2c(c1)O[C@H](CN(C)C(=O)NC1CCCC1)[C@H](C)CN([C@H](C)CO)S2(=O)=O	none (no result: ELG1 repair inh, Rango-impB inh, PKM2 activator, Rango release inh, Tb PFK inh)
